According to PubChem BioAssay AID504434 (National Center for Advancing Translational Sciences (NCATS), 2011):
Records with an inconclusive call do not appear. A number with no mark means an inactive call. Calls follow the shape of the dose curve; as a rule, active = well fitted curve in the direction sought with a large enough effect; inconclusive = small, poorly fitted or top-dose-only effect, or effect the other way, or another doubt; inactive = no such curve, though single readings can be large or run the other way.

Assay: Secondary Assay for lipid storage modulators: AML12 cell LDSA assay for probe SAR
Details: AML12 lipid droplet accumulation, BODIPY 493/503 imaging, oleate; series mostly up to 46.1 µM; activity change, negative = inhibition: at the top concentration
Outline: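 Lipid-droplet accumulation in oleic acid (400 uM)-loaded AML12 cells was read as BODIPY 493/503 fluorescence, with CMTPX staining counting cells, after 18-24 h at 24 degree celsius with compound. Activity normalised to 20 uM Triacsin C (100% inhibition).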
In the case of COc1ccc(CCNC(=O)c2cc3sc(C)cc3n2C)cc1OC, the “activity change, negative = inhibition” value is reported as 8.57%.
For S=C(Nc1cc(Cl)ccc1Oc1ccccc1)N1CCN(c2ncccn2)CC1, the “activity change, negative = inhibition” value was 10%.
With O=C(Cc1cccs1)Nc1nc(-c2ccc3c(c2)CCC3)cs1 the “activity change, negative = inhibition” value was 12.9%.
With CCOc1ccc(NC(=O)NC2(C(=O)N3CCCCC3)CCCCC2)cc1 the “activity change, negative = inhibition” value was -27.8%.
In the case of CCn1c(C(=O)NCCc2ccc(OC)c(OC)c2)cc2sccc21, the “activity change, negative = inhibition” value is reported as -25%.
With CCOC(=O)C1CCN(C(=O)C(C)(C)NC(=O)Nc2ccc(OC)c(Cl)c2)CC1 the “activity change, negative = inhibition” value was -44.8%.
With Cc1ccc(CC(=O)Nc2nc(-c3cccs3)cs2)cc1 the “activity change, negative = inhibition” value was -12.9%.
With Cc1cccc(-c2ccc3ncnc(NCc4cccc(F)c4)c3c2)c1 the “activity change, negative = inhibition” value was -19.7%.
In the case of CCn1c(C(=O)NCCc2ccc(OC)cc2)cc2sccc21, the “activity change, negative = inhibition” value is reported as -5.26%.
In the case of O=C(Nc1cccc2nn(-c3ccc(F)cc3)cc12)c1ccccn1, the “activity change, negative = inhibition” value is reported as -9.21%.
For CCOC(=O)C1CCN(C(=O)C(C)(C)NC(=O)Nc2cccc(-c3csc(C)n3)c2)CC1, the “activity change, negative = inhibition” value was -30.2%.
With Cc1ccc(C)c(-c2csc(NC(=O)CSc3nnc(Nc4ccc(OC(F)(F)F)cc4)s3)n2)c1 the “activity change, negative = inhibition” value was 15.7%.
In the case of CCOC(=O)C1CCN(C(=O)C(C)(C)NC(=O)Nc2ccc3ccccc3c2)CC1, the “activity change, negative = inhibition” value is reported as -61.8%.
For O=C(NC1CCCc2c1cnn2-c1ccc(F)cc1F)c1cccs1 (centres undefined), the “activity change, negative = inhibition” value was -23.7%.
